In PubChem BioAssay:
Values without a mark were called inactive. For some assays here: Entries with a potency or affinity are not part of this list. The source made the active and inactive calls. Unless noted, how the calls were made is not given here. Non-standard residues stand in square brackets, D forms with d. Residues, ends and D or L forms follow the SMILES beside them. *: point of attachment. Butanoyl(4-(4-HOPh)) = O=C(CCCc1ccc(O)cc1)*

Legend:
[1] = antimalarial activity against Dd2 strain (AID 2302;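 active means growth inhibition above 50% at the single 2 µM test dose, taken to imply half-maximal potency below 2 µM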;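 further: 0% = DMSO untreated growth and 100% = chloroquine plus artemisinin killed control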); conditions: P. falciparum Dd2 in RBCs, LDH growth readout, 72 h; at 2 µM; stronger effect = higher value
[2] = human hepatoma cell viability loss – ATP luminescence, cytotoxicity control for P. falciparum antimalarial project, primary screen (AID 2303;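 active means inhibition above 50%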;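 further: 0% = DMSO wells and 100% = digitonin-killed cells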); conditions: HepG2 viability, 24-48 h, at 10 µM, stronger effect = higher value
[3] = molecular target: L-lactate dehydrogenase (Plasmodium falciparum (isolate CDC / Honduras)) (UniProt Q27743); experiment: PfLDH activity inhibition – cell lysate, 3D7 strain, counter-screen for P. falciparum growth inhibition project (AID 2304);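 further: 0% = vehicle and 100% = reference inhibitor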; conditions: P. falciparum 3D7 crude extract, LDH APAD/NBT absorbance; at 2 µM; stronger effect = higher value
Sequence of L-lactate dehydrogenase (Plasmodium falciparum (isolate CDC / Honduras)) (Q27743 whole entry, looked up): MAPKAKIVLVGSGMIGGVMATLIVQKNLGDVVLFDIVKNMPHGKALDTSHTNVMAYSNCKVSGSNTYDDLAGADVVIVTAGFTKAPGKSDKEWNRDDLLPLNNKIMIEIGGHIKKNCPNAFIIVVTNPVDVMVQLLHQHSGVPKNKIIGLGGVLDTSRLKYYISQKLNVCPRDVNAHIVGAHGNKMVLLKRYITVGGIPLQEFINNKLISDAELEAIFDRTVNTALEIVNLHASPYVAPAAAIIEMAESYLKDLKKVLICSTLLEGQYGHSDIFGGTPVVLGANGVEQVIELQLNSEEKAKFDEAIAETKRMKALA

[4] = inhibition of 3D7 malaria parasite growth – strain 3D7 (AID 2306);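 further: 0% = DMSO wells and 100% = chloroquine plus artemisinin control wells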; conditions: P. falciparum 3D7 erythrocytic growth, LDH absorbance, 72 h; at 2 µM; stronger effect = higher value
[5] = molecular target: Calcium-dependent protein kinase 1 (Plasmodium falciparum (isolate 3D7)) (UniProt P62344); experiment: PfCDPK1 kinase inhibitors, biochemical, TCAMS library (AID 1159585; cut-off not given, nearly all actives have IC50 up to about 0.98 µM;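 further: inhibitors leave more ATP so luminescence rises with inhibition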); conditions: recombinant PfCDPK1, Kinase-Glo ATP depletion luminescence
Sequence of Calcium-dependent protein kinase 1 (Plasmodium falciparum (isolate 3D7)) (P62344 whole entry, looked up): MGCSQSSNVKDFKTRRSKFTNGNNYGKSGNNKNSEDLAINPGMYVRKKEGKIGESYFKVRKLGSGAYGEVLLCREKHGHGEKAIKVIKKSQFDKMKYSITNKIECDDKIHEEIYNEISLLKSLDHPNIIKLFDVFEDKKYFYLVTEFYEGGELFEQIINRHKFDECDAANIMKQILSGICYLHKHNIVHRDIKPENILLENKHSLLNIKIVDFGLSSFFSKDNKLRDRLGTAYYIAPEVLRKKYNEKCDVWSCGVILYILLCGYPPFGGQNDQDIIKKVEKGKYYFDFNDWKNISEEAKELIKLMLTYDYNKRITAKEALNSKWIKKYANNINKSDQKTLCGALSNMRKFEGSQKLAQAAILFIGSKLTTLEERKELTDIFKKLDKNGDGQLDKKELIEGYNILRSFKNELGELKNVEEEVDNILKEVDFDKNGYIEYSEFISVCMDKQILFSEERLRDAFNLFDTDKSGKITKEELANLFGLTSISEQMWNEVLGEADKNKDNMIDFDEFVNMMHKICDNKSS

[6] = molecular target: Plasmodium falciparum protein kinase 6 (PK6, PF3D7_1337100) (UniProt Q8IDW1); experiment: PfPK6 kinase inhibitors, biochemical, TCAMS library (AID 1159586); conditions: recombinant PfPK6, Kinase-Glo ATP depletion luminescence
Sequence of Plasmodium falciparum protein kinase 6 (PK6, PF3D7_1337100) (Q8IDW1 1-305): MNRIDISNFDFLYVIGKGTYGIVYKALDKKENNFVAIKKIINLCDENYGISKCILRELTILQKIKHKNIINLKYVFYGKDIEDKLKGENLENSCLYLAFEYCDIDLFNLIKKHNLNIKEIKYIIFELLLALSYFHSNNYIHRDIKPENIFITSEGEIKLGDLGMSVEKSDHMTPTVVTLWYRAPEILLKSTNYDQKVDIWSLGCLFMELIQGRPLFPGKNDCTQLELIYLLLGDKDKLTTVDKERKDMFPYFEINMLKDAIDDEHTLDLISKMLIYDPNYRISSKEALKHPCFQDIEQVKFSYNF

[7] = molecular target: Protein kinase 7 (PK7), Plasmodium falciparum 3D7 (PF3D7_0213400) (UniProt Q7YTF7); experiment: inhibition of Plasmodium PK7 catalytic activity – biochemical, TCAMS antimalarial set, Kinase-Glo luminescence (AID 1159587); conditions: recombinant PfPK7, Kinase-Glo ATP depletion luminescence
Sequence of Protein kinase 7 (PK7), Plasmodium falciparum 3D7 (PF3D7_0213400) (Q7YTF7 1-343): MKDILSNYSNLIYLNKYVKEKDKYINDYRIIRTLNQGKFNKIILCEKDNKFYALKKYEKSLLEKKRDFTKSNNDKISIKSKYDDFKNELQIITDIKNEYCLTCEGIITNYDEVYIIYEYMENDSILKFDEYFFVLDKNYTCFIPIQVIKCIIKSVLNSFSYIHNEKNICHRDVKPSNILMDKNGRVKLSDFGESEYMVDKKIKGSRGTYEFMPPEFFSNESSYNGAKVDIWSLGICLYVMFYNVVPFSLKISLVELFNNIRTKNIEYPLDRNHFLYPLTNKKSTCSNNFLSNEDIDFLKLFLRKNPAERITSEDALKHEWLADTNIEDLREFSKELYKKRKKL

[8] = molecular target: Calcium-dependent protein kinase 4 (Plasmodium falciparum (isolate 3D7)) (UniProt Q8IBS5); experiment: PfCDPK4 kinase inhibitors, biochemical, TCAMS library (AID 1159588; cut-off not given, nearly all actives have IC50 up to about 0.91 µM); conditions: recombinant PfCDPK4, Kinase-Glo ATP depletion luminescence
Sequence of Calcium-dependent protein kinase 4 (Plasmodium falciparum (isolate 3D7)) (Q8IBS5 whole entry, looked up): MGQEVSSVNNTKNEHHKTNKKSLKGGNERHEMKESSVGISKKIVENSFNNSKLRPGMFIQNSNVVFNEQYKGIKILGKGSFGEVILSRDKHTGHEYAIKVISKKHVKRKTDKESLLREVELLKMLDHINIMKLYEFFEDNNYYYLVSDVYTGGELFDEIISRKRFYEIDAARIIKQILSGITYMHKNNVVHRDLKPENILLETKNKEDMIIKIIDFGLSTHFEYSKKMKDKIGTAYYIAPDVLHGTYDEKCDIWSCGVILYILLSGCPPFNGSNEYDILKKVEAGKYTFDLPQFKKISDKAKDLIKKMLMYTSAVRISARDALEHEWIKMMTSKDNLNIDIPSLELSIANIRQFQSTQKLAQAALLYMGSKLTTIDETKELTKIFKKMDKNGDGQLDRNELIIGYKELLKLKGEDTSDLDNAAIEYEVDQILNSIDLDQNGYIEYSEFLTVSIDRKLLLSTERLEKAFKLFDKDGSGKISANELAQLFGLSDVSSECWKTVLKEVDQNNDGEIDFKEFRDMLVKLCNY

SMILES | growth inhibition [1] | inhibition [2] | inhibition [3] [%] | growth inhibition [4] | outcome [5] | outcome [6] | outcome [7] | outcome [8]
CCOC(=O)c1[nH]c2ccc(F)cc2c1NC(=O)CN1CCN(c2cccc(C(F)(F)F)c2)CC1 | 90% (active) | 12% | -2 | 96% (active) | inactive | inactive | inactive | inactive
O=C1CCCN1CCCNCc1cccc(-c2ccc(-c3nc4ccc(C(F)(F)F)cc4[nH]3)cc2)c1 | 96% (active) | 15% | -3 | 101% (active) | inactive | inactive | inactive | inactive
Cn1nc(-c2cccc(CNCc3ccccc3)c2)c2cnc(NC3CCCC3)nc21 | 11% | 5% | 1 | 85% (active) | inactive | inactive | inactive | inactive
CCOC(=O)c1c(C)n(-c2ccccc2)c2ccc(OC(=O)c3ccc(S(=O)(=O)N(CC)CC)cc3)cc12 | 63% (active) | -6% | -3 | 94% (active) | inactive | inactive | inactive | inactive
CC(=O)c1nccc(C)c1N | -1% | 10% | 1 | 92% (active) | inactive | inactive | inactive | inactive
COc1ccc2nccc([C@@H](O)CN3CCC(NC(=O)C(c4cc5ccccc5o4)N4CCN(c5ccccc5)CC4)CC3)c2c1 (stereo not given in full) | 99% (active) | 19% | -2 | 99% (active) | inactive | inactive | inactive | inactive
Cc1ccc2nc3c(cc(C(=O)NCCc4ccccc4)c(=N)n3CCCOC(C)C)c(=O)n2c1 | 12% | 15% | 0 | 96% (active) | inactive | inactive | inactive | inactive
O=C1CC(C(=O)Nc2cccc(-c3cccc(-c4nc5ccccc5[nH]4)c3)c2)c2ccccc2N1 (stereo not given) | 32% | 0% | 1 | 84% (active) | inactive | inactive | inactive | inactive
Cc1cnc(CCNC(=O)c2cc(-c3ccc(Cl)cc3)cs2)[nH]1 | 7% | 12% | 4 | 101% (active) | inactive | inactive | inactive | inactive
COc1cccc(C(=O)Nc2ccc(-c3nc4ccccc4[nH]3)cc2)c1 | 19% | 28% | -3 | 95% (active) | inactive | inactive | inactive | inactive
NC(=O)c1cccc(-n2ccc3cc(CNC4Cc5ccccc5C4)ccc32)c1 | 7% | 17% | -1 | 88% (active) | inactive | inactive | inactive | inactive
CCCN(CCC)CCOc1ccc(C(O)(C#CC(O)(c2ccc(OCCN(CCC)CCC)cc2)c2cccc(Cl)c2)c2cccc(Cl)c2)cc1 (stereo not given) | 98% (active) | 100% (active) | 6 | 101% (active) | inactive | inactive | inactive | inactive
NC1CCN(c2nc(NCCCc3ccc(O)cc3)nc(NCc3cccc4ccccc34)n2)CC1 | 2% | 12% | 6 | 102% (active) | inactive | inactive | inactive | inactive
OC(CN(Cc1ccccc1)Cc1ccccc1)Cn1c2ccc(Cl)cc2c2cc(Cl)ccc21 (stereo not given) | 95% (active) | 5% | 6 | 89% (active) | inactive | inactive | inactive | inactive
COc1ccc(-c2cnc3[nH]cc(-c4ccc(C(=O)O)c(C)c4)c3c2)cn1 | 99% (active) | 23% | -5 | 99% (active) | inactive | inactive | inactive | inactive
c1cncc(-c2cc(N3CCCCC3)nc(-c3ccncc3)n2)c1 | 46% | 18% | 2 | 99% (active) | inactive | inactive | inactive | inactive
O=C(NCC(=O)N1CCC[C@H]1C(=O)O)[C@@H](Cc1ccccc1)NC(=O)[C@@H]1CCCN1C(=O)CCCc1ccc(O)cc1 ({Butanoyl(4-(4-HOPh))}-P[dF]GP-OH) | 1% | 1% | 3 | 81% (active) | inactive | inactive | inactive | inactive
CO/C(=C\C=C\c1cc2cc(Cl)c(Cl)cc2[nH]1)C(=O)NC1C[C@@H](C)N(C)[C@@H](C)C1 (stereo not given in full) | 57% (active) | 64% (active) | 1 | 97% (active) | inactive | inactive | inactive | inactive
CCNc1cc(C)nc(Nc2ccc(NS(=O)(=O)c3cc(OC)ccc3OC)cc2)n1 | 36% | 56% (active) | -1 | 100% (active) | inactive | inactive | inactive | inactive
COc1ccccc1C1CCN(C2CCC(NC(=O)/C=C/c3cc(C(F)(F)F)ccc3F)CC2)CC1 (stereo not given) | 32% | 39% | -3 | 97% (active) | inactive | inactive | inactive | inactive

SMILES | growth inhibition [1] | inhibition [2] | inhibition [3] [%] | growth inhibition [4] | outcome [5] | outcome [6] | outcome [7] | outcome [8]
CN1C(=CC(=O)NC(=O)c2ccccc2)C(C)(C)c2ccccc21 | 89% (active) | -5% | 4 | 93% (active) | inactive | inactive | inactive | inactive
CN(C)c1ccc(NC(=O)Nc2ccnc3ccc(Br)cc23)cc1 | 21% | -5% | 6 | 91% (active) | inactive | inactive | inactive | inactive
CCCc1cc(N2CCC(N3CCCC3)CC2)nc(Nc2ccc(OC)cc2)n1 | 14% | 15% | 6 | 94% (active) | inactive | inactive | inactive | inactive
CC(C)COc1ccc(Cl)cc1Cc1nc(-c2nc3nc(N4CCN(C)CC4)ccc3[nH]2)cs1 | 27% | 29% | -6 | 99% (active) | inactive | inactive | inactive | inactive
Cc1cccc2[nH]c(-c3ccc(-c4cccc(NC(=O)NCc5ccccc5)c4)cc3)nc12 | 0% | 25% | -6 | 95% (active) | inactive | inactive | inactive | inactive
COc1cc(NC(=O)c2sc(-c3ccc(Cl)cc3)cc2NC(=O)CN2CC[C@@H](O)C2)ccc1OCCN1CCCC1 | 79% (active) | 56% (active) | 6 | 90% (active) | inactive | inactive | inactive | inactive
Cc1ccc(CN2CCCN(Cc3cccc(NC(=O)c4cc5ccccc5s4)c3)CC2)cc1 | 28% | 32% | -3 | 87% (active) | inactive | inactive | inactive | inactive
COc1cc(Cc2cnc(N)nc2N)ccc1OCC(=O)Nc1ccc(C)cc1 | 18% | 10% | -2 | 95% (active) | inactive | inactive | inactive | inactive
OC(CN1CCN(C2CCCCC2)CC1)Cn1c2ccccc2c2cc(Br)ccc21 (stereo not given) | 89% (active) | 14% | -2 | 97% (active) | inactive | inactive | inactive | inactive
O=C(Nc1cc(Cl)ccc1O)c1cc(-c2ccccc2O)no1 | 79% (active) | -7% | 2 | 95% (active) | inactive | inactive | inactive | inactive
Cc1cccc2[nH]c(-c3cccc(-c4ccc(NC(=O)c5cnn6cccnc56)cc4)c3)nc12 | 73% (active) | 99% (active) | -1 | 101% (active) | inactive | inactive | inactive | inactive
CC(C)(C)c1ccc2oc(=O)n(C3CCN(C(=O)c4ccc([N+](=O)[O-])o4)CC3)c2c1 | 87% (active) | -8% | -2 | 94% (active) | inactive | inactive | inactive | inactive
CCOC(=O)c1ccc(N2CCN(c3cc(Cl)ccc3C)CC2)c(NC(=O)Nc2ccc(Cl)c(Cl)c2)c1 | 99% (active) | 10% | -5 | 99% (active) | inactive | inactive | inactive | inactive
NC(N)=NN=CC(=O)Nc1ccc(Cl)cc1 | 2% | 5% | -1 | 101% (active) | inactive | inactive | inactive | inactive
O=C(NCC1CCC1)c1cnc(Nc2cccc(Cl)c2)nc1N1CCC1 | 75% (active) | 21% | 2 | 98% (active) | inactive | inactive | inactive | inactive
Oc1cc(Nc2ccnc3cc(-c4ccc(CN5CCCCC5)o4)ccc23)c(Cl)cc1F | 81% (active) | 30% | 5 | 101% (active) | inactive | inactive | inactive | inactive
O=C(c1ccc(F)c2ccccc12)N1CCc2cc3nccc(N4CCN5CCC[C@H]5C4)c3cc21 | 54% (active) | -8% | -5 | 90% (active) | inactive | inactive | inactive | inactive
Cc1cccc(-c2nc3cc(NC(=O)c4ccc([N+](=O)[O-])o4)ccc3o2)c1 | 73% (active) | 8% | 4 | 94% (active) | inactive | inactive | inactive | inactive
COc1ccc(CNCc2ccc(F)cc2)cc1-c1cccc(S(=O)(=O)NCCN2CCCC2)c1 | 54% (active) | 43% | -3 | 101% (active) | inactive | inactive | inactive | inactive
CCNc1cc(C(=O)N[C@@H](Cc2ccccc2)[C@H](O)CN[C@H]2CCc3ccccc32)cc(N2CCCC2=O)c1 | 99% (active) | 8% | 3 | 98% (active) | inactive | inactive | inactive | inactive
